# Experimental data published in the supplement of paper PMC12632987.
# T1: USP38, Q8NB14
# T1 chain: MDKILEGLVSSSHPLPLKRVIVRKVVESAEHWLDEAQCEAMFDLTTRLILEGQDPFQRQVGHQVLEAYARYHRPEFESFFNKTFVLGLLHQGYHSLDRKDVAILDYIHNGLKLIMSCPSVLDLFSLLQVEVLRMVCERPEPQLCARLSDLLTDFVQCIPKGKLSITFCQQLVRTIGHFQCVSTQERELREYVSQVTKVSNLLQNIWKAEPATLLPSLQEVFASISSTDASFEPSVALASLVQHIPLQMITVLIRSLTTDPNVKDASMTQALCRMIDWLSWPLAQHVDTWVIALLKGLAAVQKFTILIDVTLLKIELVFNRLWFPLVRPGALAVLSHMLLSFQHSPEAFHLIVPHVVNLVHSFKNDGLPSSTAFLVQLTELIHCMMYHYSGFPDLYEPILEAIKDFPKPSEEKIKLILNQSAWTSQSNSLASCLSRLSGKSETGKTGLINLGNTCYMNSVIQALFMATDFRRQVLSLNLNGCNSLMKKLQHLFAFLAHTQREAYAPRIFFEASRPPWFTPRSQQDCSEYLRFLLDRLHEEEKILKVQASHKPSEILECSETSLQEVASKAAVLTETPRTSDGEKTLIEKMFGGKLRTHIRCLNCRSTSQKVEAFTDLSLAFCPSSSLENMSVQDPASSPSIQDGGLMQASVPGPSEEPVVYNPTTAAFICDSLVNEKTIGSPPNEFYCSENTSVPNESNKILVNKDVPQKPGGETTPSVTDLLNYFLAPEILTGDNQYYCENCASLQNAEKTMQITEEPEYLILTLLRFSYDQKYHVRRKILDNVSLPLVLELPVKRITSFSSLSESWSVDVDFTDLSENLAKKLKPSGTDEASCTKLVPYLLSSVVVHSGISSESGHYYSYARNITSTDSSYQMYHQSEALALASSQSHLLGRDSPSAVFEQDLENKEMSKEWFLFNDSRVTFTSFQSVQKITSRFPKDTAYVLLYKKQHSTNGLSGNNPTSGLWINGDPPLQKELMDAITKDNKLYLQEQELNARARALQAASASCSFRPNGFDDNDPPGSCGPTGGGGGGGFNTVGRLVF
# B1: usp_38_diff_out_14_2_82 (protein)
# chain: AVEKIKKATEETLKVLEEAIKKFKELKKEVEADPSKAEEARKEILKAWDKAGDAVGALNKLIEENPEAKEENKEATKKVNEALTKLTKEALEALQAAAEA
# B2: usp_38_diff_out_14_2_94 (protein)
# chain: GEEELKKKYEETLKVLEEAIKEAKKIKEEVKKDPSIAEEKRKELFEKWDEAADKVGELQKLLEENPEHKELNKKIIEEVNKKITELTKAALEALEELAKA
# B3: usp_38_diff_out_14_54_126 (protein)
# chain: SERLRRLLEEARRKLAEAERYLEEAEKALEEGAPLEEIERLLDEAARALGAAARALREAATLATDPESRAELEELRARADELTDRYTELAREAFLRRLEE
# B4: usp_38_diff_out_14_2_89 (protein)
# chain: GEEELEKKTKETLEKLEELIELAKKIKEEVEKDPSKAEELRKELFKKWDEVGEKVGELAKLIEEHKELPELNKKAVKEVNEKLSEATKEILEALELLAEA
# B5: usp_38_diff_out_14_2_84 (protein)
# chain: MEEEIKKKTKETLKKIEEAIKRAKELKERVKKDPSLKEKAREELFKEWDEAADKVGELEKLLRENKENPELNKKAREEVNKKLTELTEVALETLELIAEV
# B6: usp_38_diff_out_14_75_130 (protein)
# chain: SMKEELEKRLEELEERLKELEEKGVLTGRTVVELGGVLYVARLAIEAGDLETAEKLLEIAEKALEDPENAKEILDENEDFIVSTHIELELRRIEEEEAAR
# B7: usp_38_diff_out_14_75_132 (protein)
# chain: SEKEELEKRLEELEKRLEELEKEGKLTGRLVVELGGVLHVAREAIEAGKLETAKKLLEIAEQALEDPERAREILRENEDFIVDTYKELALEEIEKEEAER
# B8: usp_38_diff_out_14_2_90 (protein)
# chain: GEEELKKKYEETKKTLEEAIKKAKELKEEVKKDPSKAEEARKRLFEEWDKAADKVGELEKLIRENPEHKELNKKIIEEVNKLITELTKAALEALEAIAEA
# B9: usp_38_diff_out_14_2_99 (protein)
# chain: AKEELEKATKETLKVLKEAIKKAKELLKEVKKDPSKAEEATKKLFEEWDKAADAVGKLAKLIEEHKEERKLNKEAIEKVNKELTELTKVTLEALEEAAKA
# B10: usp_38_diff_out_14_75_136 (protein)
# chain: SEREELRARLAAARARLDALVAAGVISGRLEVELGAVLHVAALAIEAGDLETARRLLDIVEAALADPARAREILRAAEDFIVDAYKRLELRRIEEEEEER
# B11: usp_38_diff_out_14_2_83 (protein)
# chain: MEEEIKEKTKETLEEIEKAIKELKELEKEVKKDPSKKEEAYKKAFEKWDKAADKVGELEKLLRENKENPELNKKAKEEINEKLTKLTEEALKLLETIAEV
# B12: usp_38_diff_out_14_2_80 (protein)
# chain: AEEKLKKATEETLKVLKEAIKKAKELKKEVEADPSLAEKAREELLKAWDKAGDAVGALNKLIEENKEAKETRKKATEEVNKAIDELTKEVLEALQTAAEA
# B13: usp_38_diff_out_14_75_129 (protein)
# chain: SEREKLEERLEAAEARLAALVAAGVISGRTEVKLGAVLHVARLAIEQGDLETAEKLLEIVEKALADPANADKILDENEDFIVSTYKELALRELEEEEKKR
# B14: usp_38_diff_out_14_75_134 (protein)
# chain: SEKEELEERLAALEARLEALVAEGVISGRLEVELGAVLHTARLAIEAGRLEEARRLLDIAEEALADPARAREILRANEDFIVSTHLRLELERLAAEEAAR
# B15: usp_38_diff_out_14_2_95 (protein)
# chain: GEEELKKAAKETKEVLKKAIEEAKELEKKVKEDPSQAEQARKELFKKWDEAGDAVGKLEKLLRENPEHKELNKKIIEEVNKLINELTKAALKALETLAEA
# B16: usp_38_diff_out_14_75_131 (protein)
# chain: SEREELERRLEELRARLAALEAAGVITGRKVVKLGGALHVAELAIRAGRLEEARKILDIVEEALDDPERADEILDENEDFIVDTYKELALAEIEAEEAAR
# B17: usp_38_diff_out_14_2_87 (protein)
# chain: AEEELKKATKETLKKLEEHIKLAKELAERVKKDPSTAEQAREELFASWDEVGDKVGALAKLIEENKEIPELRKKAIEEVNKKLTEATEATLAALELLAEA
# B18: usp_38_diff_out_14_75_133 (protein)
# chain: SEREELEKRLEELRARLAALVAAGVISGRLEVELGAVLYTAELAIEAGKLEEAKKLLDIAEAALDDPANAKAILDANEDFIVSTYKELELERIEREEEEE
# B19: usp_38_diff_out_14_2_88 (protein)
# chain: AEEELKKATEETLKKLEEGIKLAKELTKKVKEDPSQAEKAREELFKKHDEIGDAVGRLAKLIEEHKEIPALNKEAVEEVNKKLTEYTEETLKALELLAEA
# B20: usp_38_diff_out_14_2_93 (protein)
# chain: GEEELKKLFEETKKVLEEAIKRAEELTKEVKADPSQAEKARKELFKAWDEAGDKVGELQKKIEENKEHKELNKKIIKEVNELITKLTEAALAALEEIAAA
# B21: usp_38_diff_out_14_75_135 (protein)
# chain: SEREELERRLEELEERLARLVAEGVISGRTEVKLGAVLHVARLAIEEGRLEEARKLLEIVERALADPERADEILEENEDFIVSTYLELELRRLAEEEAKR
# B22: usp_38_diff_out_14_2_97 (protein)
# chain: GKEELEKKFKETKKVLEEAIKKAKELKKEVEKDPSKAEEARKKLFEAWDKAADKVGELQKLLEENPEYKELNKKIIEEVNKLLTELTKAALEALELIAEA
# B23: usp_38_diff_out_14_2_98 (protein)
# chain: AEEELKKATEETLKVLDEAIKKAKELKERVKKDPSLAEEAREELFKAWDKAADAVGELAKLMEEHRELRELNKKAVEEVNKKLTELTEELLEALELAAEA
# B24: usp_38_diff_out_14_54_124 (protein)
# chain: MEELERLLEEAERALREAEEALERAERLLEEGGPLEEIRRELDRAARAIGRLGEALRRARALATDPEVKKRLEELEKKADELVDRYNELARRALEMEAER
# B25: usp_38_diff_out_14_54_128 (protein)
# chain: DEEIERLLEEARKKLEELKKLKEELKKLVKAGASMEEIFAAYDKAADAAAAAGEAIRRLRKLSTDPEVKEEARKLEEEVNKLLDEVTELVTEALERAAER
# B26: usp_38_diff_out_14_2_92 (protein)
# chain: GKEKLEEKFKETKEKLKEAIKKAKELKKEVKKDPSKAEEAREELFKAWDEAGDKVGELEKLLRENPEYKELNKKIKEEVNKLITELTEAALEALEEIAKA
# B27: usp_38_diff_out_14_54_127 (protein)
# chain: DEEIKRLLEEARKYLEEAKKALAELKELVAAGAAPEEVFAAYDKAADAIAKAGEAIRRLMRLSTDPEVRKEAREIQEEADKLVDEMTEAVTAAQEKAAEA
# B28: usp_38_diff_out_14_2_81 (protein)
# chain: AEEELKAATEKTLAVLDDAIKAAKELTKEVKKDPSLAEKAREKLLEEWDKAGDAVGELEKLILENKEAKETNKEAREKVNKKLDELTKAFLEALETAAEA
# B29: usp_38_diff_out_14_54_125 (protein)
# chain: MEELEKLLKEAEKALKEAEKALAAAEALLEAGGPLAEIRALLDAAARAIGAAGEALRKARALATDPEVKKKLEELRKRADELVDRYNELARRALEREAAA
# B30: usp_38_diff_out_14_2_85 (protein)
# chain: AEEKIKKATEKTLKKLEEAIKLAKELKEEVKKDPSKAEKAREELFKKWDEVGDAVGELAKLLEENKEIPALNKEANEKVNEKLTELTKATLEALEELAEA
# B31: usp_38_diff_out_14_54_123 (protein)
# chain: SEELEELLEEARRALEEARRALREAERLLREGGPLEEVREALDRAARAIGRLGEALRRARALATDPEVLKELERLEKEADELVDRYTELARRALEMEAER
# B32: usp_38_diff_out_14_2_86 (protein)
# chain: AEEELKKKTEETKKKLKEGIELAKKIKEEVKKDPSKAEELRKKLFEKHDEIGDKVGELAKLIEEHKEIPALRKEAVKEVNELLTEYTKALLEALEELAKA
# Biological target: T1, USP38, Q8NB14
# Experiment: median log2 fold change of GCK-ALFA target abundance (FLAG IP / Myc IP barcode read proportion) (log2 ratio); each designed protein is fused to an ALFA-tag nanobody in HEK293 cells to bring the named protein to FLAG-tagged glucokinase (GCK); Myc marks an untargeted standard; higher = target protein stabilised (more abundant)
# Settings: target protein: 3xFLAG-MCP-GCK-ALFA reporter; HEK293 landing pad (RPLP)
# Procedure, shortened: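 HEK293 landing-pad cells received a recombined binder library fused to the ALFA nanobody and were induced with 2 μg mL^−1 doxycycline, then transfected with a plasmid encoding a FLAG-tagged target and a Myc-tagged standard. Lysates were collected after 48 h for anti-FLAG and anti-Myc immunoprecipitation, and the circular RNA barcodes were reverse transcribed, amplified and sequenced. Target abundance for each binder is the median log2 ratio of FLAG to Myc barcode read proportions. Barcodes had to reach a proportion of at least 10^−7 in both replicates, each binder needed at least 3 barcodes per replicate, a pseudocount of 10^−6 was applied, and the two replicates were pooled.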
binder,measurement,value
B1,median log2 fold change,-0.116
B2,median log2 fold change,0.0575
B3,median log2 fold change,0.0528
B4,median log2 fold change,-0.37
B5,median log2 fold change,-0.366
B6,median log2 fold change,-0.097
B7,median log2 fold change,-0.63
B8,median log2 fold change,-0.724
B9,median log2 fold change,-0.478
B10,median log2 fold change,0.0109
B11,median log2 fold change,-0.316
B12,median log2 fold change,-0.879
B13,median log2 fold change,0.261
B14,median log2 fold change,0.0715
B15,median log2 fold change,-0.416
B16,median log2 fold change,0.103
B17,median log2 fold change,-0.418
B18,median log2 fold change,0.198
B19,median log2 fold change,-0.277
B20,median log2 fold change,-0.0116
B21,median log2 fold change,-0.475
B22,median log2 fold change,-0.467
B23,median log2 fold change,-0.576
B24,median log2 fold change,0.191
B25,median log2 fold change,-0.492
B26,median log2 fold change,-0.436
B27,median log2 fold change,0.232
B28,median log2 fold change,-0.289
B29,median log2 fold change,-0.00832
B30,median log2 fold change,-0.606
B31,median log2 fold change,0.491
B32,median log2 fold change,-0.431
